Measurements taken from ChEMBL document CHEMBL1961873, “Compounds: GSK PKIS; Assays: Nanosyn kinase panel” (2012).
Several values for one entry are separate records, joined by “and”; a condition that tells them apart may be missing. Equal entries are not always repeated.

Assays:
[1] = target: T1, Mitogen-activated protein kinase 12 (Homo sapiens) (UniProt P53778); conditions: at 1 µM;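 also: values are averaged p38gamma kinase inhibition readings, compounds tested at 1 µM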
T1 sequence (whole entry): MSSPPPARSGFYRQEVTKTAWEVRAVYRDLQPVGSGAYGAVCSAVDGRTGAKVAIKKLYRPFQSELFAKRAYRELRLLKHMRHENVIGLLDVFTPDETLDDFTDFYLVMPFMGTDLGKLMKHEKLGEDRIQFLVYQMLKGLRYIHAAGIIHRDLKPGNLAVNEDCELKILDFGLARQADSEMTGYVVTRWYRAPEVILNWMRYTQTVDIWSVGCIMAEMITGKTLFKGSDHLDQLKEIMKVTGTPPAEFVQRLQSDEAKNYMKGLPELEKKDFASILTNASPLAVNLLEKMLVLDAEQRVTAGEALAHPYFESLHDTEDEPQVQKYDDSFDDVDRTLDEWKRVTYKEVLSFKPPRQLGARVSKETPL

[2] = target: SRSF protein kinase 1 (Homo sapiens) (UniProt Q96SB4); conditions: at 0.1 µM
SRSF protein kinase 1 (Homo sapiens), sequence (Q96SB4 whole entry, canonical isoform): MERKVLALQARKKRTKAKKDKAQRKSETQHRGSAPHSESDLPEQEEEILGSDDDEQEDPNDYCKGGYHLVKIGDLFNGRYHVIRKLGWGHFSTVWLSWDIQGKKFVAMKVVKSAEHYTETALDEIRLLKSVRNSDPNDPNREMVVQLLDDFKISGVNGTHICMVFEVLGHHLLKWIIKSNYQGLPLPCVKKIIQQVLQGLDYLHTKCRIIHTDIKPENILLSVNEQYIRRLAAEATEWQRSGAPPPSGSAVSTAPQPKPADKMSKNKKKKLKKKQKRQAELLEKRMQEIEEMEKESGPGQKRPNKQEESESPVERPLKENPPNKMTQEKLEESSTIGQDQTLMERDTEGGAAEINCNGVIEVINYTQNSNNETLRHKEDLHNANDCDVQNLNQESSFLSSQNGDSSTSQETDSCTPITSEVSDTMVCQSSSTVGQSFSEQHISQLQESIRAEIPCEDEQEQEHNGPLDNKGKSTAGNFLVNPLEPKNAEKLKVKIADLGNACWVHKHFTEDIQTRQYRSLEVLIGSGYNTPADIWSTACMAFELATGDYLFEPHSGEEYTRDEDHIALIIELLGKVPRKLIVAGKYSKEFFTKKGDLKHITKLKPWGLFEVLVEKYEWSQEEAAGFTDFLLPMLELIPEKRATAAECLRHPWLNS

[3] = target: SRSF protein kinase 1 (Homo sapiens) (UniProt Q96SB4); conditions: at 1 µM
[4] = target: Phosphatidylinositol 4,5-bisphosphate 3-kinase catalytic subunit alpha isoform (Homo sapiens) (UniProt P42336); conditions: at 0.1 µM
Phosphatidylinositol 4,5-bisphosphate 3-kinase catalytic subunit alpha isoform (Homo sapiens), sequence (P42336 whole entry, canonical isoform): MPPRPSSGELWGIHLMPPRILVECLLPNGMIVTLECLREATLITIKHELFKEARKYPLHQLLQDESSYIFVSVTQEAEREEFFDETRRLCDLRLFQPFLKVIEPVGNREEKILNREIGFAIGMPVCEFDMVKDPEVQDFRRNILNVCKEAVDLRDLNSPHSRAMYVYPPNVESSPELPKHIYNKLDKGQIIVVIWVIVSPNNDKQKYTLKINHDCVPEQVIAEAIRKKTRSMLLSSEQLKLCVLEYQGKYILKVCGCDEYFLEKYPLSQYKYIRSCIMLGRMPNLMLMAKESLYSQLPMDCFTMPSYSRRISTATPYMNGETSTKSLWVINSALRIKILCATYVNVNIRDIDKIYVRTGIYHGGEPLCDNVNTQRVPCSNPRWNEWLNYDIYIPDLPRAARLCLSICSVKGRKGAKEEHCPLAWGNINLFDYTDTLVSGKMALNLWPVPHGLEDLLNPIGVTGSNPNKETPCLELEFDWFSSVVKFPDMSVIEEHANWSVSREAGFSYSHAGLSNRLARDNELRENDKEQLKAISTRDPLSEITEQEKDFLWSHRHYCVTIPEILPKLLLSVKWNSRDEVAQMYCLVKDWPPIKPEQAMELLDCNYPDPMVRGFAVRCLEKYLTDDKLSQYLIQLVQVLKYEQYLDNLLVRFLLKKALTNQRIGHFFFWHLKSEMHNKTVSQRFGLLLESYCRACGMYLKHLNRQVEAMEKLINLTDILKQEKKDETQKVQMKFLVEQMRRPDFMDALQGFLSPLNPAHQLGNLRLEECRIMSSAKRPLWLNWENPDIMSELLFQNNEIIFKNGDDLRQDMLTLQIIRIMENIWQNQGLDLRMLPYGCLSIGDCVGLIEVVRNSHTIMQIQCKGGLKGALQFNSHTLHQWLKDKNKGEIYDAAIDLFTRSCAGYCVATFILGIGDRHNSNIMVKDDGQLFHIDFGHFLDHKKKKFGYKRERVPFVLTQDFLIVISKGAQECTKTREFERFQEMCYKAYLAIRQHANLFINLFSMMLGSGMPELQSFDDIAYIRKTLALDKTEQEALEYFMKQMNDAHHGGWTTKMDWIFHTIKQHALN

[5] = target: Phosphatidylinositol 4,5-bisphosphate 3-kinase catalytic subunit alpha isoform (Homo sapiens) (UniProt P42336); conditions: at 1 µM
[6] = target: T2, Phosphatidylinositol 4,5-bisphosphate 3-kinase catalytic subunit delta isoform (Homo sapiens) (UniProt O00329); conditions: at 0.1 µM
T2 sequence (whole entry): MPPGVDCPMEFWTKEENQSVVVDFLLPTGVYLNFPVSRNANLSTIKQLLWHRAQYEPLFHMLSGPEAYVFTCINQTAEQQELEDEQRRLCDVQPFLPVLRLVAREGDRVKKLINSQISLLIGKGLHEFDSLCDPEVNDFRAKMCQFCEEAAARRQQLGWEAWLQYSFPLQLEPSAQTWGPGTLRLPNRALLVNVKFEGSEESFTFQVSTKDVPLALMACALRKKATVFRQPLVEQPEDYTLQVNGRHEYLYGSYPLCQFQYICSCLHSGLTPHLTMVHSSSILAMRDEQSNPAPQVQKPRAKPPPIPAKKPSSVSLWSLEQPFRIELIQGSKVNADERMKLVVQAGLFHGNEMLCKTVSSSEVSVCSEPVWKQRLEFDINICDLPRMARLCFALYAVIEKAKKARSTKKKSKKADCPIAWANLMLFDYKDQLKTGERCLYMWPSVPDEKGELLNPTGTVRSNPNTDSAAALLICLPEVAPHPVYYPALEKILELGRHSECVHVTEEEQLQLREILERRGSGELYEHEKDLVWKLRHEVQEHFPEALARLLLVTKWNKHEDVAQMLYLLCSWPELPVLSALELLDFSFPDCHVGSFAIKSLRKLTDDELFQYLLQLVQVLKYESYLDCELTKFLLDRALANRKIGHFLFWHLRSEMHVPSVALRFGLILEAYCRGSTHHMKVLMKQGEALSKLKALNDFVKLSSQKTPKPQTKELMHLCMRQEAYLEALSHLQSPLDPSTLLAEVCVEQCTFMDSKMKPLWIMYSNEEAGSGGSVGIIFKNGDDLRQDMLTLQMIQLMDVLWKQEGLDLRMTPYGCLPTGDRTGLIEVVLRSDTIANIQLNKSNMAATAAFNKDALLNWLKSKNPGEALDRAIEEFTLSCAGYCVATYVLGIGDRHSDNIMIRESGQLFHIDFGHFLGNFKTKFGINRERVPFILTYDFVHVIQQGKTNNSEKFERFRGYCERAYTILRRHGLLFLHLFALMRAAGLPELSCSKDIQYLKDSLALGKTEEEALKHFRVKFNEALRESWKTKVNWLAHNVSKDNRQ

[7] = target: T2, Phosphatidylinositol 4,5-bisphosphate 3-kinase catalytic subunit delta isoform (Homo sapiens); conditions: at 1 µM
[8] = target: Phosphatidylinositol 4-kinase beta (Homo sapiens) (UniProt Q9UBF8); conditions: at 0.1 µM
Phosphatidylinositol 4-kinase beta (Homo sapiens), sequence (Q9UBF8 2-816 limits assumed): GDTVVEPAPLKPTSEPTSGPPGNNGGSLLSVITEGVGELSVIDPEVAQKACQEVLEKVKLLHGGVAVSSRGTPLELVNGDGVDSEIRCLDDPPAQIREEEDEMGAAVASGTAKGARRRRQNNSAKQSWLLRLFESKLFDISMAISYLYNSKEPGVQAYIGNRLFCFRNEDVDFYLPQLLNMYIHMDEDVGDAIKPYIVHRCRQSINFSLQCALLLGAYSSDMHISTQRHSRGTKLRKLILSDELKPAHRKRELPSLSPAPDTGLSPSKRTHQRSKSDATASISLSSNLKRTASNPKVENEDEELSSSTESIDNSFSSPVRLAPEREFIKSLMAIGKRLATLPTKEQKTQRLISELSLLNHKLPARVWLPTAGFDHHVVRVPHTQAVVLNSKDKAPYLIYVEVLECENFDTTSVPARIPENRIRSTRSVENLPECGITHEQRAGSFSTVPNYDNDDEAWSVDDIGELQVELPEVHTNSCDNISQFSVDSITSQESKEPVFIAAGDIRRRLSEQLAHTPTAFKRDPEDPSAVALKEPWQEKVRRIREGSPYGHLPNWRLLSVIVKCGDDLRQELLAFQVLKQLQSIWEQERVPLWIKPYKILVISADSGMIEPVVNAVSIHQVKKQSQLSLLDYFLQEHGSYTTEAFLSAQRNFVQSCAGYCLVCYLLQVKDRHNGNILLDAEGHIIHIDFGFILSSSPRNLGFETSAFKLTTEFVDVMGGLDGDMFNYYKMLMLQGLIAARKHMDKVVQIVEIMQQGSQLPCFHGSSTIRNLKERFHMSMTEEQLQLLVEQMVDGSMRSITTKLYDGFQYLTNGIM

[9] = target: Phosphatidylinositol 4-kinase beta (Homo sapiens) (UniProt Q9UBF8); conditions: at 1 µM
[10] = target: Sphingosine kinase 1 (Homo sapiens) (UniProt Q9NYA1); conditions: at 0.1 µM;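 also: mean percent inhibition of SPHK1 activity, measured within the GSK PKIS screening panel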
Sphingosine kinase 1 (Homo sapiens), sequence (Q9NYA1 whole entry): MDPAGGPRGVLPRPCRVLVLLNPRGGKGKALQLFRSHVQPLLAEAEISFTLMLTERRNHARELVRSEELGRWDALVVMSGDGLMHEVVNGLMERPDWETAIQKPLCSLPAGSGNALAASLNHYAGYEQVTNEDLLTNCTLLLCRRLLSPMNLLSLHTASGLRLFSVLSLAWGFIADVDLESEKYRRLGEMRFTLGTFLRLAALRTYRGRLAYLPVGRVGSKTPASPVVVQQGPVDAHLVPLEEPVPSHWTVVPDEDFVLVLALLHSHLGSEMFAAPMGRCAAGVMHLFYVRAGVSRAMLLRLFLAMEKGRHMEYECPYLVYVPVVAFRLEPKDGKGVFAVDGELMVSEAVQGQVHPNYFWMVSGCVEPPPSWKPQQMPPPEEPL

SMILES	inhibition [1]	inhibition [2]	inhibition [3]	inhibition [4]	inhibition [5]	inhibition [6]	inhibition [7]	inhibition [8]	inhibition [9]	inhibition [10]
O=C(O[C@H]1CN[C@H](C#Cc2cc3ncnc(Nc4ccc5c(cnn5Cc5ccccc5)c4)c3s2)C1)N1CCOCC1	-0.96%	-2.05%	-3.6%	-1.75%	7.49%	0.29%	9.02%	1.41%	2.11%	2.86%
CN(c1ccc(NC(=O)NCCN2CCOCC2)cc1)c1ccnc(Nc2ccc(CS(C)(=O)=O)cc2)n1	1.28%	0.25%	2.58%	1.92%	2.04%	-0.08%	0.81%	4.11%	4.4%	0.08%
CS(=O)(=O)Nc1ccc(-c2ccc3c(NC(=O)C4CC4)n[nH]c3c2)cc1	2.05%	-1.28%	-3.34%	2.67%	4.34%	0.92%	1.63%	-0.54%	-0.98%	2.34%
Fc1ccc(Nc2nccc(-c3c(-c4ccc(C(F)(F)F)cc4)nn4ncccc34)n2)cc1F	2.9%	-0.59%	-3.45%	3.44%	3.77%	1.05%	2.86%	-3.81%	-1.62%	0.46%
CS(=O)(=O)Nc1ccc(-c2cc(-c3ccccc3)cc(C(N)=O)c2N)cc1	1.43%	-1.01%	-1.76%	3.24%	3.21%	3.22%	3.77%	0.42%	-0.01%	-1.73%
COc1cc(Nc2ncc(-c3ccccc3)o2)cc(OC)c1	3.94%	-2.65%	-2%	8.32%	6.87%	5.4%	5.83%	0.33%	3.11%	2.1%
CNC(=O)c1sc(-n2cnc3cc(OC)c(OC)cc32)cc1OCc1ccccc1C(F)(F)F	1.74%	-2.64%	-0.97%	3.44%	4.4%	0.73%	6.41%	6.54%	0.66%	-7.75%
Cn1c(-c2nonc2N)nc2cnccc21	2.23%	-3.06%	-4.33%	1.04%	3.15%	1.35%	1.72%	1.38%	-3.7%	-0.45%
O=C1Nc2ccccc2/C1=C1\CCc2cc(O)ccc21	4.17%	-1.97%	-3.93%	3.67%	6.82%	2.68%	5.45%	-5.42%	-0.12%	1.98%
NS(=O)(=O)c1ccc(N/N=C2\C(=O)Nc3ccc(C(=O)NCc4ccncc4)cc32)cc1	2.56%	-1.11%	2.06%	0.9%	0.8%	0.21%	0.37%	-0.51%	-0.17%	-0.37%
OCCCNc1nccc(-c2c(-c3ccc(F)cc3)nn3cc(C(F)(F)F)ccc23)n1	2.13%	-1.12%	-3.43%	2.12%	2.75%	4.76%	4.87%	4.2%	-3.41%	-0.34%
CS(=O)(=O)CCNCc1ccc(-c2ccc3ncnc(Nc4ccc(OCc5cccc(C(F)(F)F)c5)cc4)c3c2)o1	6.4%	-2%	-2.32%	4.42%	4.38%	0.9%	1.81%	0.98%	-0.43%	1.49%
COc1cccc(-n2ncc3c(N/N=C/c4ccc(C(=O)NCCN(C)C)cc4)ncnc32)c1	4.67%	-1.63%	-2.59%	2.48%	20.2%	4.52%	16.3%	-3.13%	5.75%	5.89%
CCN1CCC(C(=O)Nc2n[nH]c3nnc(-c4cccc(F)c4F)cc23)CC1	-1.22%	-1.43%	0.92%	-1.4%	-2.49%	-3.18%	-0.47%	0.1%	-1.04%	0.46%
COc1ccc(Nc2ncc(-c3ccccc3)o2)cc1OC	1.14%	-1.72%	-3.33%	-2.31%	0.95%	0.94%	4.48%	2.22%	4.24%	-0.27%
COc1ccc2ncn(-c3cc(O[C@H](C)c4ccccc4C(F)(F)F)c(C(N)=O)s3)c2c1	-0.21%	-0.66%	-1.2%	0.29%	4.81%	2.14%	12.2%	-1.47%	1.85%	-1.01%

SMILES	inhibition [1]	inhibition [2]	inhibition [3]	inhibition [4]	inhibition [5]	inhibition [6]	inhibition [7]	inhibition [8]	inhibition [9]	inhibition [10]
O=C(O[C@H]1CN[C@H](C#Cc2cc3ncnc(Nc4ccc5c(ccn5Cc5cc(F)ccc5F)c4)c3s2)C1)N1CCOCC1	3.26%	-2.77%	-4.63%	3.72%	9.95%	2.02%	7.62%	-3.81%	-0.39%	3.05%
CN1CCC(C(=O)Nc2n[nH]c3nc(-c4ccc(O)cc4)c(Br)cc23)CC1	7.35% and 7.26%	-0.9% and -1.12%	0.97% and -0.81%	4.19% and 1.14%	2.06% and 2.14%	1.92% and 0.51%	1.89% and 0.99%	2.14%	-0.62% and 1.07%	1.72% and 4.51%
N#Cc1ccc2c(-c3ccnc(NC4CC4)n3)c(-c3ccc(F)cc3)nn2c1	1.13%	-1.5%	-2.4%	0.7%	0.6%	-0.45%	-0.14%	-2.01%	-0.71%	3.55%
COC(=O)Nc1nc2cc(Oc3ccc(NC(=O)Nc4ccccc4)cc3)ccc2[nH]1	1.26%	-2.23%	-0.94%	3.19%	0%	0.3%	0.14%	3.09%	2.26%	-0.55%
Cc1nnc(-c2cccc(-c3ccc(C(=O)NCC4CC4)cc3)c2)o1	2.67%	-0.9%	2.29%	2.25%	2.72%	-0.87%	-2.41%	-0.63%	-1.44%	-1.27%
Nc1nonc1-c1nc2cnccc2n1C1CC1	3.34% and 3.65%	-1.33% and -0.52%	-1.72% and -0.89%	2.95% and 6.82%	3.77% and 8%	1.84% and 8.17%	2.3% and 9.78%	0.74% and 1.33%	-6.41% and 0.29%	-1.72% and 0.56%
FC(F)(F)CNc1nccc(-c2cnn3ncccc23)n1	4.71%	-3.11%	-3.13%	2.55%	3.51%	0.99%	2.05%	2.04%	5.22%	-2.3%
COc1cc(N2CCN(C(C)C)CC2)ccc1Nc1nc(Nc2cccc(F)c2C(=O)O)c2cc[nH]c2n1	1.52%	-1.29%	5.69%	2.86%	4.42%	-0.59%	-3.11%	2.44%	0.72%	-1.3%
Cc1cc(O)cc(C)c1/C=C/c1cncc(C(N)=O)c1	1.72%	-2.4%	-0.6%	0.88%	3.67%	0.87%	2.16%	0.44%	-1.46%	-0.95%
CCS(=O)(=O)c1ccc(OC)c(Nc2ncc(-c3cccc(C(C)=O)c3)o2)c1	1.14%	-0.6%	4.89%	2.7%	1.8%	0.22%	-1.96%	2.44%	-1.58%	13.1%
COc1ccc(-c2nn3ncccc3c2-c2ccnc(Nc3ccc(F)c(F)c3)n2)cc1	2.57%	-0.49%	4.3%	4.28%	3.75%	1.6%	1.61%	-1.35%	-6.41%	-0.41%
COc1ccccc1-c1cc(/C=C2\C(=O)Nc3ncc(Br)cc32)cc(Br)c1O	4.01%	-2.27%	-5.25%	8.24%	18.6%	7.45%	13.9%	-5.01%	7.13%	0.8%
O=C(O[C@H]1CN[C@H](C#Cc2cc3ncnc(Nc4ccc(OCc5cccc(F)c5)c(Cl)c4)c3s2)C1)N1CCOCC1	3.47%	-2%	0.44%	4.94%	26.9%	3.37%	15.8%	-0.81%	1.44%	0.99%
CCOc1ccc2c(-c3ccnc(Nc4cc(OC)cc(C(F)(F)F)c4)n3)cnn2n1	1.08%	-1.1%	-0.9%	-0.03%	5.25%	-1.72%	10.2%	3.54%	-4.92%	-3.8%
COc1cccc(Nc2nccc(-c3cnn4ncccc34)n2)c1	9.23%	-0.98%	4.98%	3.25%	17%	3.95%	19.1%	-0.93%	11.1%	0.27%
